Consider 14 compounds from PubChem BioAssay (NCI).

The panel holds about 83,000 compounds, 20% with a hit somewhere; the sample as a whole holds those more often.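 Each cell line was grown in a 96-well plate and treated with one concentration of compound for 48 hours. Values below 10 were considered active.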 A number with no mark means an inactive call. Calls of active or inactive are those of the source.

Some test systems named below: DU-145 prostate; K-562 leukemia; MALME-3M melanoma; MDA-MB-231 breast; RXF 393 renal; SF-268 CNS; SF-295 CNS; SF-539 CNS; UACC-257 melanoma; M14 melanoma.
Common to all, as to experiment: NCI-60 one-dose screen, 48 h (100 = growth as untreated, 0 = no growth, -100 = all killed)
What all share (conditions): 10 µM unless noted

For the compound `Cn1cccc1C(=O)C1C(c2cccc([N+](=O)[O-])c2)C2C3CCCCC3CN2C12C(=O)Nc1ccc(Cl)cc12` (stereo not given), the growth was 38.7% in the assay on DU-145 prostate; 33.4% in the assay on K-562 leukemia; 68.1% with MALME-3M melanoma; 55.6% with MDA-MB-231 breast; -16.8% (active) in the assay with RXF 393 renal; 52.3% with SF-268 CNS. Besides, the growth in the assay with SF-295 CNS was 82.3%; in the assay on SF-539 CNS, 77.2%; with UACC-257 melanoma, 70.7%; in the assay with M14 melanoma it was 52.4%.
For the compound `O=C1c2cccnc2C(=O)c2c1c(C(=O)NCCn1ccnc1)c1ccccn21`, the growth was 29.9% in the assay on DU-145 prostate; 29.3% in the assay with K-562 leukemia; -68.8% (active) in the assay on MALME-3M melanoma; 13.6% in the assay on MDA-MB-231 breast; 59.7% in the assay on RXF 393 renal; 23.6% with SF-268 CNS. The growth in the assay on SF-295 CNS was 29.5%; with SF-539 CNS it was 9.99% (active); in the assay on UACC-257 melanoma, -29% (active); with M14 melanoma it was 7.17% (active).
`O=C(O)CCCN1C(=O)/C(=C/C(Cl)=C/c2ccccc2)SC1=S`: the growth in the assay on DU-145 prostate was 18.9%; in the assay with K-562 leukemia it was 14.7%; in the assay on MALME-3M melanoma it was -2.99% (active); with MDA-MB-231 breast it was 38.1%; in the assay with RXF 393 renal it was -16.5% (active); in the assay with SF-268 CNS it was 56.1%. The growth is 49.5% with SF-295 CNS, 10% in the assay on SF-539 CNS, 40.8% in the assay on UACC-257 melanoma and 9.62% (active) in the assay with M14 melanoma.
Regarding `O=C1NCCC12CCN(c1c(Cl)cncc1-c1ccc(O)cc1)CC2`, the growth in the assay on DU-145 prostate was 108%; in the assay with K-562 leukemia, 97.9%; with MALME-3M melanoma, 117%; in the assay on MDA-MB-231 breast, 102%; with RXF 393 renal it was 87.9%; in the assay on SF-268 CNS, 82.5%. For the same compound, the growth is 101% in the assay with SF-295 CNS, 83.7% in the assay on SF-539 CNS, 86.7% in the assay with UACC-257 melanoma and 114% in the assay with M14 melanoma.
Consider `OCCCC1CCN(C(Cc2ccccc2)c2ccccc2)CC1` (stereo not given), for which the growth is 103% with DU-145 prostate; 113% with K-562 leukemia; 93.8% in the assay on MALME-3M melanoma; 97.8% in the assay with MDA-MB-231 breast; 111% in the assay with RXF 393 renal; 90.6% in the assay on SF-268 CNS. For the same compound, the growth with SF-295 CNS was 98.7%; in the assay with SF-539 CNS, 85.6%; in the assay with UACC-257 melanoma it was 96.4%; in the assay on M14 melanoma it was 88.8%.
With `Cn1cc(-c2csc(-c3ccc(Cl)cc3)n2)c2cccnc21`, the growth in the assay on DU-145 prostate was -70.5% [100 µM] (active); with K-562 leukemia, 3.35% [100 µM] (active); in the assay with MALME-3M melanoma, -9.47% [100 µM] (active); in the assay on MDA-MB-231 breast it was -46.5% [100 µM] (active); in the assay on RXF 393 renal, -7.46% [100 µM] (active); in the assay with SF-268 CNS, -33.6% [100 µM] (active). Also, the growth was -20.3% [100 µM] (active) in the assay with SF-295 CNS, -63.8% [100 µM] (active) in the assay on SF-539 CNS, -35.6% [100 µM] (active) with UACC-257 melanoma and -62.3% [100 µM] (active) in the assay on M14 melanoma.
In the case of `COc1ccc(C(=O)C2C(c3ccc(OC)cc3)CN(C)C23C(=O)Nc2ccccc23)cc1` (stereo not given), the growth was 99% in the assay on DU-145 prostate; 77.1% in the assay on K-562 leukemia; 92.7% in the assay on MALME-3M melanoma; 93.9% with MDA-MB-231 breast; 80.8% in the assay with RXF 393 renal; 89.7% with SF-268 CNS. The growth in the assay on SF-295 CNS was 90.6%; with SF-539 CNS it was 104%; in the assay on UACC-257 melanoma it was 97.5%; in the assay with M14 melanoma, 98.9%.
For `O=C(CCCCC1CCSS1)Nc1ncnc2n[nH]c(-c3ccc(Oc4ccccc4)cc3)c12` (stereo not given), the growth with DU-145 prostate was 65.6%; with K-562 leukemia, 9.6% (active); in the assay with MALME-3M melanoma, 109%; with MDA-MB-231 breast, 68.3%; with RXF 393 renal, 113%; in the assay on SF-268 CNS it was 72.4%. The growth in the assay on SF-295 CNS was 102%; in the assay with SF-539 CNS, 106%; in the assay with UACC-257 melanoma, 95.2%; in the assay with M14 melanoma, -62.8% (active).
With `CC(C)n1cnc2c(=S)nc[nH]c21`, the growth with DU-145 prostate is 111%; in the assay with K-562 leukemia, 69.9%; in the assay on MALME-3M melanoma, 156%; in the assay on MDA-MB-231 breast, 118%; with RXF 393 renal, 121%; in the assay on SF-268 CNS it was 101%. Further, the growth in the assay with SF-295 CNS is 90.1%; in the assay on SF-539 CNS, 99.6%; in the assay on UACC-257 melanoma it was 120%; in the assay with M14 melanoma, 109%.
Regarding `COc1ccc(C(c2cc(OC)c(OC)c(OC)c2)N2CCN(c3ccccc3)CC2)cc1` (stereo not given), the growth with DU-145 prostate was 113%; in the assay with K-562 leukemia, 41.6%; with MALME-3M melanoma, 99.7%; in the assay on MDA-MB-231 breast, 92.3%; with RXF 393 renal it was 96.2%; in the assay on SF-268 CNS it was 95.8%. Moreover, the growth is 92.3% in the assay on SF-295 CNS, 94.4% in the assay on SF-539 CNS, 81.3% in the assay on UACC-257 melanoma and 76.3% with M14 melanoma.
As for `CCOC(=O)C(=Cc1cccc(Br)c1)C(=O)OCC`, the growth is 4.57% (active) with DU-145 prostate; 21.3% with K-562 leukemia; 73.1% with MALME-3M melanoma; 38.1% in the assay on MDA-MB-231 breast; 40.3% in the assay with RXF 393 renal; 25.7% in the assay with SF-268 CNS. Further, the growth in the assay with SF-295 CNS is 97%; with SF-539 CNS, 4.36% (active); in the assay with UACC-257 melanoma, 35%; in the assay with M14 melanoma it was 32.9%.
With `CCn1c(=S)[nH]c2c(=O)n(C)c(=O)n(C)c21`, the growth with DU-145 prostate is 111%; in the assay with K-562 leukemia it was 105%; with MALME-3M melanoma, 99.6%; in the assay with MDA-MB-231 breast, 115%; with RXF 393 renal it was 106%; in the assay with SF-268 CNS, 114%. In addition, the growth was 104% in the assay with SF-295 CNS, 95.3% with SF-539 CNS, 92% in the assay on UACC-257 melanoma and 95.5% in the assay with M14 melanoma.
Turning to `COCCn1cc(-c2nc(-c3cc4cccnc4n3CCOC)cs2)c2cc(OC)ccc21`, the growth in the assay on DU-145 prostate was 72.4%; with K-562 leukemia it was 0.391% (active); with MALME-3M melanoma, 119%; in the assay on MDA-MB-231 breast it was 23.7%; in the assay with RXF 393 renal it was 66.3%; in the assay on SF-268 CNS it was 74.2%. Moreover, the growth in the assay with SF-295 CNS is 74.2%; in the assay on SF-539 CNS, 62.6%; in the assay on UACC-257 melanoma it was 94.7%; with M14 melanoma, 69.4%.
As to `Cc1cc2c(O)c(-c3cccc(Cl)c3)c3sc(=O)oc3c2cc1C`, the growth with DU-145 prostate was 48.1%; with K-562 leukemia, 17.2%; in the assay on MALME-3M melanoma, 58.4%; in the assay on MDA-MB-231 breast, 53.9%; in the assay on RXF 393 renal, 63.5%; in the assay on SF-268 CNS, 48.7%. In addition, the growth in the assay on SF-295 CNS is 66%; with SF-539 CNS, 54.3%; with UACC-257 melanoma, 39.6%; in the assay on M14 melanoma it was 51.9%.
